Measured values: the supplement of paper PMC11417369
Over roughly 25,000 sequences, “ln(normalized median fluorescence intensity)” has its median near 9.3; the highest 2% begin near 10. Only a selection was taken, and the highest values are over-represented in it overall.

tested on: PF3D7_0420300 AP2 domain 1 (GST-tagged); assay: gcPBM binding intensity (ln(normalized median fluorescence intensity)); higher = stronger DNA binding
Outline: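 An Agilent 4 × 180k array carrying primer-extended double-stranded 36-bp intergenic genomic probes and negative controls received GST-tagged P. falciparum DNA-binding domains expressed in E. coli, about 25 μg on average, for 1 h. The binding buffer contained 1× PBS, 1% milk, 0.2 mg/ml BSA, 0.5% salmon testes DNA and 0.03% Triton X-100. Binding intensity is the top Masliner-normalised natural-log median intensity across replicate spots of either probe orientation, read after Alexa488 anti-GST antibody staining and a 488 nm scan.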

Sequence	gcPBM binding intensity (ln)
TACCTATACCTATACACACACACACGGAAATAAATA [CACACA_site6750]	10.3
ATATATATATATATATGTACATATTCACTTATATTT [XGTACX_site5324]	9.18
TATAAACACCCATATAAACACACATACATACATACA [CACACA_site8791]	9.58
TAAATATATATATACACACACACCAAAGCAATAGAT [CACACA_site2940]	10.3
ATTAAATACATTAACACACACACAAATATATACATA [CACACA_site2881]	10.1
ATAATTTATATTCAGAAACACACGAAAAAAAAAAAT [CACACA_site1296]	9.64
AATACACCCAGACACACACACAAAAAAAAAAAAAAA [CACACA_site513]	9.51
TCTATATAGATTTGCACACATAAAAATGCTTATATA [CACACA_site2389]	9.27
AAAAAAAAAAAAAAAACACACATTTAGCAATCTACA [CACACA_site3706]	9.32
TCATAAATGAAACACACACACACATCTGGATACCCC [CACACA_site3332]	10.1
AAAAAAAAAAAAAACACACACACACCCATACCCATA [CACACA_site5577]	10.1
AAAACAGACAAACACACACACACATATATATATATA [CACACA_site3393]	10
ATATATATTTTATACGCATGTAATTATTATGTGGTC [TGCATGCA_site45]	9.29
AAATGAATAAATAGGTCACACACAAATATATATAAA [CACACA_site8764]	9.91
CCTTTATAATTGGAAACACACATATAAAGTATATAT [CACACA_site3900]	9.2
AATATATAAATATATACACACAAAAACATATATATA [CACACA_site1318]	9.8
TATACAATATATATAACACACATATTTATATAAAAT [CACACA_site5061]	9.57
ATTTTTTTTTTTTTTTTGGGGGGGTATACTTTTAAA [CACACA_negctrl_site1020]	10.8
AAAAAAAAAAAGAAGGGTACATATTATATATAATAT [XGTACX_site6204]	9.43
AGAAAGAAAGAATACACACACACATATATAAATATC [CACACA_site7716]	10.2
ATTAATTATATATATACACACACATACACCCAAATA [CACACA_site9126]	10
TATATACACATATATACACACACATATATATATATA [CACACA_site9127]	9.79
GGTACATACAAACACACACACAAAAAAAAAAAAATA [CACACA_site1577]	9.91
TTATACTGTTTCAGAAAAATAAAGAATGAAAGTATT [XGTACX_negctrl_site230]	9.23
ATAAATACATATAAAAGTACACACACACACATATAT [XGTACX_site1744]	10.4
